# Inconclusive results are not listed. Active and inactive are the calls of the source. Rule for the calls: active = hit-call score of the fitted dose curve at least 0.9, where 1 is the maximum; inconclusive = response in the unintended direction; inactive = score below 0.9.
# Biological target: Hepatocyte nuclear factor 4-alpha (Homo sapiens) (UniProt P41235)
# Test: ATG_HNF4a_TRANS: Attagene TRANS-FACTORIAL HepG2 Assay for human Hepatocyte Nuclear Factor 4 alpha (HNF4a) (AID 2282982)
# Details: HepG2 HNF4a transactivation reporter, mRNA readout
# In short: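 Readout is fluorescent reporter-transcript fragments resolved by capillary electrophoresis after RT-PCR from HepG2 cells dosed for 24 h. Cells carried transfected GAL4-UAS reporter constructs measuring exogenous NR-GAL4 chimera activity; DMSO served as baseline.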
# Chain of Hepatocyte nuclear factor 4-alpha (Homo sapiens) (P41235 whole entry, looked up): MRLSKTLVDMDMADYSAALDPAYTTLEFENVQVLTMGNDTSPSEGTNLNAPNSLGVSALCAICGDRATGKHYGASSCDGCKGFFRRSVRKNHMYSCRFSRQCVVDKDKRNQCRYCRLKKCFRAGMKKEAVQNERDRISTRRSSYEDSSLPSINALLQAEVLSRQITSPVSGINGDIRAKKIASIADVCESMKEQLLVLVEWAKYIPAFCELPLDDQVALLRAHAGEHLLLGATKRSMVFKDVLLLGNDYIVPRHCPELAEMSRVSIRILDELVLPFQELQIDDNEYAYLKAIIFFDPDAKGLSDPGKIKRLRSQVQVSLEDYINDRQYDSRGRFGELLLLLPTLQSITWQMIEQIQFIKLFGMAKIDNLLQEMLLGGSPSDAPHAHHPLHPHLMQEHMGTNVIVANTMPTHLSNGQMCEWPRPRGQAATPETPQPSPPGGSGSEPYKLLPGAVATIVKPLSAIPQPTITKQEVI
row,SMILES,outcome
1,CCCCC(CC)COC(=O)c1ccc(O)cc1 (stereo not given),inactive
2,CC(C)(C)OC(=O)c1ccc(O)cc1,inactive
3,COc1cc(Cl)c(OC)cc1N,inactive
4,O=[N+]([O-])c1ccc(O)cc1C(F)(F)F,inactive
5,CCOC(=O)CC(C)O (stereo not given),inactive
6,COC(=O)c1ccc(OC)cc1,inactive
7,CCC(Cl)C(Cl)C(Cl)CC(Cl)C(Cl)C(C)Cl (stereo not given),inactive
8,COC(C)(C)CC(C)=O,inactive
9,O=C(Nc1ccc2c(c1)Cc1ccccc1-2)C(F)(F)F,inactive
10,CC(=O)O[C@@H]1C[C@@H]2CC[C@@]1(C)C2(C)C,inactive
11,NCC1CCCC(CN)C1 (stereo not given),inactive
12,CCCCCCCCCCCC(=O)OC[C@@H](O)[C@H]1OC[C@H](O)[C@H]1O,inactive
13,CCOC(=O)CN,inactive
14,CCC1(c2ccccc2)C(=O)NCNC1=O,inactive
15,CCc1cc(Cc2cc(CC)cc(C(C)(C)C)c2O)c(O)c(C(C)(C)C)c1,inactive
16,CC1(C)C(=O)N(Cl)C(=O)N1Br,inactive
17,Cc1cc(C)nc(NS(=O)(=O)c2ccc(N)cc2)n1,inactive
18,CCCCCCCCCCCCN1CCCCCC1=O,inactive
19,CCOC(=O)c1ccc(N)cc1,inactive

# Test system: not listed separately
# Test: ATG_M_06_TRANS: Attagene TRANS-FACTORIAL HepG2 Assay for M06 Transcription Factor (Internal Marker) (AID 2282983);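 note: reporter transcript level by RT-PCR then capillary electrophoresis fluorescence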
# Details: HepG2 Attagene TRANS M06 internal marker reporter
# In short: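 HepG2 cells transiently transfected with GAL4-UAS multiple reporter units, dosed 24 h. Reporter RNA reverse-transcribed, PCR-amplified, 6-FAM-labeled, HpaI-digested and quantified by capillary electrophoresis; this internal-marker signal fitted upward relative to DMSO.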
row,SMILES,outcome
1,C=CC(C)C#N (stereo not given),inactive
2,CCCCC(CC)COC(=O)c1ccc(O)cc1 (stereo not given),inactive
3,CCOC(=O)[C@@H](C)Oc1ccc(Oc2nc3ccc(Cl)cc3o2)cc1,inactive
4,CC(C)(C)OC(=O)c1ccc(O)cc1,inactive
5,COc1cc(Cl)c(OC)cc1N,inactive
6,O=[N+]([O-])c1ccc(O)cc1C(F)(F)F,inactive
7,COC(=O)c1ccc(OC)cc1,inactive
8,CCC(Cl)C(Cl)C(Cl)CC(Cl)C(Cl)C(C)Cl (stereo not given),inactive
9,COC(C)(C)CC(C)=O,inactive
10,CC(=O)O[C@H]1C[C@@H]2CC[C@@]1(C)C2(C)C,inactive
11,O=C(Nc1ccc2c(c1)Cc1ccccc1-2)C(F)(F)F,inactive
12,NCC1CCCC(CN)C1 (stereo not given),inactive
13,CCCCCCCCSCCO,inactive
14,CCCCCCC(O)CCCCCCCCCCC(=O)O (stereo not given),inactive
15,CC1C2CC(CC2C2CCCC(O)C2)C1(C)C (stereo not given),inactive
16,CCCCCCCCCCCC(=O)OC[C@@H](O)[C@H]1OC[C@H](O)[C@H]1O,inactive
17,C=CC(C)(O)CCC=C(C)C (stereo not given),inactive
18,CCOC(=O)CN,inactive
19,CCC1(c2ccccc2)C(=O)NCNC1=O,inactive
20,CCc1cc(Cc2cc(CC)cc(C(C)(C)C)c2O)c(O)c(C(C)(C)C)c1,inactive
21,Cc1cc(C)nc(NS(=O)(=O)c2ccc(N)cc2)n1,inactive
22,Cc1cc(=O)oc2cc(N(C)C)ccc12,inactive
23,CSc1c(Cl)c(Cl)c(Cl)c(Cl)c1Cl,inactive
24,C=C1CC[C@H](O)C/C1=C/C=C1\CCC[C@]2(C)[C@@H]([C@H](C)/C=C/[C@H](C)C(C)C)CC[C@@H]12,inactive
25,O=C(Nc1ccc([N+](=O)[O-])cc1)Nc1ccc([N+](=O)[O-])cc1 (tested in a mixture with another compound),inactive
26,CCCCCCCCCCCCN1CCCCCC1=O,inactive
27,CC1(C)C2=CCCC(C)(C)[C@]23CC[C@H]1C3,inactive
28,CCCCCCC(C)Nc1ccc(Nc2ccccc2)cc1 (stereo not given),inactive
29,CC(C=O)Cc1ccc(C(C)(C)C)cc1 (stereo not given),inactive

# Test system: not listed separately
# Test: ATG_M_32_TRANS: Attagene TRANS-FACTORIAL HepG2 Assay for M32 Transcription Factor (Internal Marker) (AID 2282984);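 note: transcript level of a background control reporter unit measured by RT-PCR and capillary electrophoresis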
# Details: HepG2 Attagene TRANS M32 internal marker reporter
# In short: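 Measures reporter mRNA induction in human HepG2 liver cells after 24 h chemical treatment. Transcripts from transiently transfected GAL4-UAS reporter units are amplified, fluorescently labelled and sized by capillary electrophoresis; gain of signal relative to DMSO.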
row,SMILES,outcome
1,C=CC(C)C#N (stereo not given),inactive
2,CCCCC(CC)COC(=O)c1ccc(O)cc1 (stereo not given),inactive
3,CCOC(=O)[C@@H](C)Oc1ccc(Oc2nc3ccc(Cl)cc3o2)cc1,inactive
4,CN(C)CCOc1ccc(/C(=C(/CCCl)c2ccccc2)c2ccccc2)cc1,inactive
5,O=[N+]([O-])c1ccc(O)cc1C(F)(F)F,inactive
6,CCOC(=O)CC(C)O (stereo not given),inactive
7,COC(=O)c1ccc(OC)cc1,inactive
8,CCC(Cl)C(Cl)C(Cl)CC(Cl)C(Cl)C(C)Cl (stereo not given),inactive
9,COC(C)(C)CC(C)=O,inactive
10,CC(=O)O[C@H]1C[C@@H]2CC[C@@]1(C)C2(C)C,inactive
11,O=C(Nc1ccc2c(c1)Cc1ccccc1-2)C(F)(F)F,inactive
12,CC(=O)O[C@@H]1C[C@@H]2CC[C@@]1(C)C2(C)C,inactive
13,NCC1CCCC(CN)C1 (stereo not given),inactive
14,CCCCCCCCSCCO,inactive
15,CCCCCCC(O)CCCCCCCCCCC(=O)O (stereo not given),inactive
16,CC1C2CC(CC2C2CCCC(O)C2)C1(C)C (stereo not given),inactive

row,SMILES,outcome
1,CCCCCCCCCCCC(=O)OC[C@@H](O)[C@H]1OC[C@H](O)[C@H]1O,inactive
2,CCc1cc(C(C)(C)C)c(O)c(C(C)(C)C)c1,inactive
3,C=CC(C)(O)CCC=C(C)C (stereo not given),inactive
4,CCC1(c2ccccc2)C(=O)NCNC1=O,inactive
5,CC1(C)C(=O)N(Cl)C(=O)N1Br,inactive
6,Cc1cc(C)nc(NS(=O)(=O)c2ccc(N)cc2)n1,inactive
7,Cc1cc(=O)oc2cc(N(C)C)ccc12,inactive
8,CSc1c(Cl)c(Cl)c(Cl)c(Cl)c1Cl,inactive
9,C=C1CC[C@H](O)C/C1=C/C=C1\CCC[C@]2(C)[C@@H]([C@H](C)/C=C/[C@H](C)C(C)C)CC[C@@H]12,inactive
10,IC(I)I,inactive
11,CC1(C)O[C@@H]2C[C@H]3[C@@H]4CCC5=CC(=O)C=C[C@]5(C)[C@@]4(F)[C@@H](O)C[C@]3(C)[C@]2(C(=O)CO)O1,inactive
12,O=C(Nc1ccc([N+](=O)[O-])cc1)Nc1ccc([N+](=O)[O-])cc1 (tested in a mixture with another compound),inactive
13,Cc1ccc(S(=O)(=O)Oc2ccc(N=Nc3ccc(-c4ccc(N=Nc5c(O)ccc6cc(S(=O)(=O)O)cc(S(=O)(=O)O)c56)c(C)c4)cc3C)cc2)cc1,inactive
14,CC1(C)C2=CCCC(C)(C)[C@]23CC[C@H]1C3,inactive
15,CCOC(=O)c1ccc(N)cc1,inactive
16,CC(C=O)Cc1ccc(C(C)(C)C)cc1 (stereo not given),inactive

# Reference: PubChem BioAssay (EPA / NIEHS)
